From PubChem BioAssay AID743366 (National Center for Advancing Translational Sciences (NCATS), 2014)

experiment: qHTS profiling of inhibitors of Plasmodium falciparum (HB3) proliferation (acoustic dispense); conditions: P. falciparum HB3 in erythrocytes, SYBR Green, 72 h; at 49.8 µM (top of the series) unless noted

| SMILES | activity (normalised, proliferation) |
| --- | --- |
| CC(=NNC(=S)N1CCC1)c1ccccn1 | -0.583% |
| COc1cc2nc(N3CCCN(C)CC3)nc(NC3CCN(Cc4ccccc4)CC3)c2cc1OC | -1.22% |
| Cn1cnc(=N)c2[nH]cnc21 | 1.41% |
| CCS(=O)(=O)Nc1ccc2[nH]c(O)c(C(=Nc3ccc(CN4CCCCC4)cc3)c3ccccc3)c2c1 | -1.43% |
| Nc1ccc(-c2ccc3ncc4ccc(=O)n(-c5cccc(C(F)(F)F)c5)c4c3c2)cn1 | -1.37% |
| O=C1c2c(O)ccc(O)c2C(=O)c2c(NCCNCCO)ccc(NCCNCCO)c21 | -5.84% |
| CCCCN(CCCC)CCC(O)c1cc2c(Cl)cc(Cl)cc2c2cc(C(F)(F)F)ccc12 (stereo not drawn) | -0.0223% [at 23.2 µM] |
| CCN(CC)Cc1cc(Nc2ccnc3cc(Cl)ccc23)ccc1O | -0.453% [at 23.2 µM] |
| CS[C@H]1SC[C@@H]2C(=O)N(C)[C@H](C(C)C)C(=O)OC[C@H](NC(=O)c3cnc4ccccc4n3)C(=O)N[C@H](C)C(=O)N(C)[C@@H]1C(=O)N(C)[C@H](C(C)C)C(=O)OC[C@H](NC(=O)c1cnc3ccccc3n1)C(=O)N[C@H](C)C(=O)N2C | 1.22% |
| C=CCNC1=C2C[C@@H](C)C[C@H](OC)[C@@H](O)[C@@H](C)C=C(C)[C@H](OC(N)=O)[C@@H](OC)C=CC=C(C)C(=O)NC(=CC1=O)C2=O | -2.45% |
| CCC[C@H](Nc1nc(-c2ccc(NC(=O)NCC)c(OC)c2)ncc1C)c1cccnc1 | -0.168% |
| CCCCCCOC(=O)C1(O)CC2OC1(C)n1c3ccccc3c3c4c(c5c6ccccc6n2c5c31)C(=O)NC4 (stereo not drawn) | 100% [at 1.88 µM] |
| CC[C@@]1([C@@H]2O[C@@H]([C@H]3O[C@@](O)(CO)[C@H](C)C[C@H]3C)C[C@H]2C)CC[C@H]([C@]2(C)CC[C@]3(C[C@H](O)[C@@H](C)[C@@H]([C@@H](C)[C@@H](OC)[C@H](C)C(=O)O)O3)O2)O1 | 1.41% [at 23.2 µM] |
| COc1cc(C)c2c(Oc3cccc(C(F)(F)F)c3)c(OC)cc(NCCCC(C)N)c2n1 (stereo not drawn) | -2.19% |
| CC1(CN2CCC(n3c(=O)[nH]c4ccccc43)CC2)OCc2ccccc2-n2cccc21 (stereo not drawn) | 24.8% |
| O[C@H](c1cc(C(F)(F)F)nc2c(C(F)(F)F)cccc12)[C@H]1CCCCN1 | 3.25% [at 23.2 µM] |
| CC[C@H]1OC(=O)[C@H](C)[C@@H](O[C@H]2C[C@@](C)(OC)[C@@H](O)[C@H](C)O2)[C@H](C)[C@@H](O[C@@H]2O[C@H](C)C[C@H](N(C)C)[C@@H]2O)[C@](C)(O)C[C@@H](C)CN(C)[C@H](C)[C@@H](O)[C@]1(C)O | -0.367% |
| C[C@H]1[C@@H](OC(=O)CCC(=O)O)O[C@@H]2O[C@@]3(C)CC[C@@H]4[C@H](C)CC[C@@H]1[C@@]24OO3 | -0.479% |
| COc1ccc(-c2cc3c(C)nc(N)nc3n(C3CCC(OCCO)CC3)c2=O)cn1 (stereo not drawn) | -1.37% |
| Cc1nc2c(C#N)cccc2n1-c1ccc(C(=O)NC2CC2)s1 | 1.48% |
| Clc1ccc2c(N3CCN(CCCN4CCN(c5ccnc6cc(Cl)ccc56)CC4)CC3)ccnc2c1 | -2.19% [at 23.2 µM] |
| Cn1cc(C2=C(c3c4n(c5ccccc35)CCC(CN)C4)C(=O)NC2=O)c2ccccc21 (stereo not drawn) | -0.862% |
| CC[C@H]1CN2CCc3cc(OC)c(OC)cc3[C@H]2C[C@@H]1C[C@@H]1NCCc2cc(OC)c(OC)cc21 | -0.337% |
